# Only a selection was taken, and hits are over-represented in it overall.
# Methyltransferases = Primary Screen for Target Class Profiling of Small Molecule Inhibitors of Methyltransferases; purified enzyme, MTase-Glo SAH luminescence; stronger effect = lower value; calls only at 40 µM; hit rate 3.9% among 25,000; AID 1745853, 2022; call rule not given here
#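 Each enzyme was assayed with SAM and its substrate. SAH formation detected by MTase-Glo luminescence; single-point 40 uM screen[…].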
# Calls only; n = inactive; + = active, no number; ! = not confirmed by another sample.
SMILES,Methyltransferases
O=C(NCCc1ccc(Cl)cc1)c1ccc2c(=O)nc3c(-c4cccc(F)c4)n[nH]n3c2c1,n
O=c1ccc2ccc(O)c(O)c2o1,n
CCCc1nc(CN(CC)C(=O)c2ccc(NC(=O)C3CCC3)cc2)no1,n
COc1ccccc1CNC(=O)C1(C)Cn2nc(-c3ccccc3)cc2C(=O)N1CCC(C)C (configuration not stated),n
COCCOc1ccnc(-c2noc([C@@H]3CCCN3Cc3ccncc3)n2)c1,n
COC(=O)Nc1nc2ccc(C(=O)c3cccs3)cc2[nH]1,n
CN1C(=O)c2cc(C(=O)NCCCN3CCOCC3)nn2CC1(C)C(=O)NCc1ccccc1 (configuration not stated),n
CC(C)(C)c1ccc(-c2nc3ccccc3[nH]2)cc1,+
Cc1ccccc1CNC(=O)Cn1ccc2cc(S(=O)(=O)N3CCCC3)ccc21,n
CNC(=O)[C@H]1O[C@@H](n2cnc3c(NCc4ccc(N)c(I)c4)ncnc32)[C@H](O)[C@@H]1O,n
CC(CN1C(=O)c2ccc(-c3ccco3)n2CC1(C)C(=O)NC1CCCC1)c1ccccc1 (configuration not stated),n
CC(C)CCNC(=O)C1(C)Cn2c(ccc2-c2ccco2)C(=O)N1CCCc1ccccc1 (configuration not stated),n
COc1ccc(/C=C\C(=O)O)c(O[C@@H]2O[C@H](CO)[C@@H](O)[C@H](O)[C@H]2O)c1,n
CC1CCC(NC(=O)C2(C)Cn3c(cc4occc43)C(=O)N2Cc2ccccc2Cl)CC1 (configuration not stated),n
CCn1cc(-c2ccncc2)cc1C(=O)NCc1ccc(OC(C)C)cc1,n
O=[N+]([O-])c1ccc(CNc2nc(NCc3cccc(C(F)(F)F)c3)nc3nc[nH]c23)cc1,+!
C#Cc1cccc(Nc2ncnc3cc(OC)c(OCCCCCCC(=O)NO)cc23)c1,+
CCCn1c(=O)c2ccc(Cl)cc2n2c(=O)n(Cc3ccccc3)nc12,n
CCN1CCN(Cc2ccc(NC(=O)c3ccc(C)c(NC(=O)c4cncc(-c5cccs5)c4)c3)cc2C(F)(F)F)CC1,n
CCCCN1C(=O)c2cc(C(=O)Nc3ccccc3Br)nn2CC1(C)C(=O)NC1CCCC1 (configuration not stated),n
CCCSCCCN1C(=O)c2nc3ccccc3n2CC1(C)C(=O)NC1CCCCC1C (configuration not stated),n
N#Cc1c(O)c2c(-c3ccc(-c4ccccc4O)cc3)csc2[nH]c1=O,+!
CC1(C(=O)NC2CCCCC2)Cn2nc(-c3cccs3)cc2C(=O)N1Cc1ccccc1 (configuration not stated),n
C#Cc1cccc(Nc2nc3cc(C(=O)O)ccc3c3cncnc23)c1,n
Cc1ccc([N+](=O)[O-])cc1S(=O)(=O)N(C)/N=C/c1cnc2ccc(Br)cn12,+
SMILES,Methyltransferases
Cc1cc(C)c(NC(=O)N(Cc2ccc3c(c2)Cc2ccccc2-3)C2CCCCCC2)c(C)c1,+
O=C(NCCN1C(=O)C2(CCCCC2)C1c1ccccc1)NCc1ccccc1 (configuration not stated),n
CC1CC(C)CN(S(=O)(=O)c2ccc3c(c2)oc(=O)n3CC(=O)Nc2ccc(Cl)cc2)C1 (configuration not stated),n
O=C(CCCc1nc2ccccc2s1)N1CCc2nc3cc(-c4ccccc4)[nH]n3c(=O)c2C1,n
C=CCNC(=O)CCCc1nnc2n3nc(-c4ccccc4)nc3c3ccccc3n12,n
CCCN1C(=O)c2cc(C(=O)NCCN(C)C)nn2CC1(C)C(=O)NC1CCCC1 (configuration not stated),n
COc1cc(CC(COC2OC(CO)C(O)C(O)C2O)c2cc(/C=C/CO)cc(OC)c2O)ccc1O (configuration not stated),n
O=C(Cn1nc2n(Cc3ccccc3)c(=O)c3ccccc3n2c1=O)Nc1cc(F)ccc1F,n
CC1CCCCN1CCNC(=O)CCCc1nnc2n3nc(-c4ccccc4)nc3c3ccccc3n12 (configuration not stated),n
C/C(=N\N=C(N)N)c1cc(NC(=O)CCCCCCCCC(=O)Nc2cc(/C(C)=N/N=C(N)N)cc(/C(C)=N/N=C(N)N)c2)cc(/C(C)=N/N=C(N)N)c1,+
COc1ccc(-c2nnc(-c3ccc(OC)c(S(=O)(=O)N4CCC(C)CC4)c3)o2)cc1OC,n
CCCCCCCC/C=C\CCCCCCCC(=O)NCCc1ccc(O)c(O)c1,n
Cc1ccc(NC(=O)CSc2nnc3n(C)c(=O)c4ccc(C(=O)NC5CCCC5)cc4n23)cc1F,n
CN1C(=O)c2cc(C(=O)NCc3cccc(F)c3)nn2CC1(C)C(=O)NC1CCCCC1 (configuration not stated),n
C[C@@H]1O[C@@H](O[C@H]2[C@H](O[C@H]3[C@H](O[C@H]4CC[C@@]5(C)C(CC[C@]6(C)C5CC=C5[C@@H]7CC(C)(C)C[C@@H](O)[C@]7(C)CC[C@]56C)[C@@]4(C)CO)O[C@H](C(=O)O)[C@@H](O)[C@@H]3O)O[C@H](C(=O)O)[C@H](O)[C@@H]2O)[C@H](O)[C@H](O)[C@H]1O (some centres not stated),n
C[C@]1(O)CC[C@@H]2C(C(=O)O)=CO[C@@H](O[C@@H]3O[C@H](COC(=O)c4ccc(O)cc4)[C@@H](O)[C@H](O)[C@H]3O)[C@@H]21,n
Cc1cccc(N2CCN(C(=O)Cn3ncc4ccc(Cl)cc43)CC2)c1C,n
CC1=C(CCC(C)O[C@@H]2O[C@H](CO)[C@@H](O)[C@H](O)[C@H]2O)C(C)(C)CCC1=O (some centres not stated),+
CC(C)CCNC(=O)CCc1nnc2n(Cc3ccccc3)c(=O)c3ccccc3n12,n
Cc1ccc(CNC(=O)CCCc2nnc3n4nc(-c5ccccc5)nc4c4ccccc4n23)cc1,n
CCC(C)NC(=O)c1ccc2c(=O)n(C(C)C)c3nn(Cc4ccc(C)cc4)c(=O)n3c2c1 (configuration not stated),n
Cc1cccc(NC(=O)N2Cc3c(sc4c3CCCC4)-n3cccc3C2c2cc(F)cc(F)c2)c1 (configuration not stated),n
CC1(C(=O)NC2CCCCC2)Cn2c(ccc2-c2ccco2)C(=O)N1CCN1CCCCCC1 (configuration not stated),n
CC(C)Cn1c(=O)c2ccccc2n2c(CCC(=O)NCc3ccc4c(c3)OCO4)nnc12,n
COc1cc([C@H]2c3cc(O)c(OC)cc3C[C@@H](CO[C@@H]3O[C@H](CO)[C@@H](O)[C@H](O)[C@H]3O)[C@@H]2CO)ccc1O,n
SMILES,Methyltransferases
CCc1nc(C(N)=O)c(Nc2ccc(N3CCC(N4CCN(C)CC4)CC3)c(OC)c2)nc1NC1CCOCC1,+
COc1cccc(C(=O)N2CCOC[C@H](Oc3ccccc3)C2)c1,n
COc1cccc(CN2C(=O)c3cc4ccccc4n3CC2(C)C(=O)NCCC(C)C)c1OC (configuration not stated),n
COc1ccc(-c2nc3ccccc3[nH]2)cc1,+
CC(C)CNC(=O)c1ccc2c(=O)n(CC(C)C)c3nn(Cc4ccc(Cl)cc4)c(=O)n3c2c1,n
COc1cccc(CSc2nnc3n(Cc4ccccc4)c(=O)c4ccc(C(=O)NC(C)C)cc4n23)c1,n
CCN(CC)CCCNC(=O)CCCc1nnc2n3nc(-c4ccccc4)nc3c3ccccc3n12,+
CCOC(=O)CNC(=O)C1(C)Cn2nc(-c3ccc(OC)cc3)cc2C(=O)N1C (configuration not stated),n
CCOC(=O)C1CCN(S(=O)(=O)c2ccc(Cl)c(-c3nnc(-c4ccccc4)o3)c2)CC1,n
CC1CCN(C(c2ccc(F)cc2)c2ccc(C(C)C(=O)O)cc2-c2ccc(C(F)(F)F)cc2)CC1 (configuration not stated),+
